# Measurements published in PubChem BioAssay.
# Several values for one entry are separate records, joined by “and”; a condition that tells them apart may be missing. Equal entries are not always repeated. Activity calls are given as the source filed them.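 The calls were made as follows, unless noted: active = compounds whose cell count with miR-34 switched on is under 0.7 times the count with it off; inactive = the rest.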
# Tests used:
# [1] = hESC survival regulators, cell-based (AID 493140; call rule not given here;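 also: cells exposed to compounds for four days before counting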); details: human embryonic stem cell survival screen; stronger effect = higher value
# [2] = liver-stage malaria parasite growth inhibition, primary screen, cell-based, HepG2, luciferase luminescence, HepG2 viability (AID 624349; in the data active = parasite load remaining mostly below about 12%, no sharp cut-off; inactive = mostly above about 10%;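 also: 100% = mean of DMSO negative control wells on the same plate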); details: P. berghei liver stage in HepG2, luciferase luminescence, concentration not given here; parasite load remaining: stronger effect = lower value; viability: measured here: HepG2 viability without parasites
# [3] = stimulators of nuclear beta-catenin in C2C12, primary screen, imaging, WNT3A-conditioned medium, mouse C2C12, NPC library (AID 1117326; in the data active = nuclear beta-catenin stimulation mostly above about 4.2%, no sharp cut-off; inactive = mostly below about 10%); details: stronger effect = higher value
# [4] = stimulators of insulin release from INS-1E, primary screen, cell-based, 5 mM glucose, NPC library (AID 1117329;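 active = compound raises insulin release from rat beta cells at 5 mM glucose, no numeric limit stated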); details: rat INS-1E insulin secretion, at 10 µM, stronger effect = higher value
# [5] = growth inhibition of GSK3B-pretreated HCT116 cells – cell-based, CellTiter-Glo, 0.2 to 20 µM (AID 1117336;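 active = compounds lowering colon cancer cell viability after pretreatment blocking the GSK3B kinase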); details: HCT116 viability after GSK3B inhibitor, at 20 µM, stronger effect = higher value
# [6] = inhibition of endothelial tube formation, primary screen, imaging, VEGF stimulated, CD31 staining, tube area, NPC library (AID 1117340;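 active = compound that reduces growth-factor-driven endothelial tube area in a mixed cell culture, no cutoff stated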); details: VEGF-stimulated ADSC/ECFC co-culture, at 10 µM, stronger effect = higher value
# [7] = glucagon-like peptide 1 release enhancers, primary assay, NCI-H716 cell line, NPC library (AID 1117341;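 active = compound raises GLP1 secretion from the human gut endocrine cells, with no numeric limit stated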); details: NCI-H716 cells, at 10 µM, stronger effect = higher value
# [8] = HCT116 colon cancer cell growth inhibition, primary screen, CellTiter-Glo luminescence, NPC library (AID 1117342;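 active = compounds that lower survival of HCT116 colon cancer cells in the luminescence readout, no numeric limit stated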); details: at 20 µM (top of the series)
# [9] = CellTiter-Glo luminescent readout of SW480 viability loss, NPC library primary (AID 1117343;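 active = compounds that lower viability of the colon cancer cells in the luminescence readout, with no numeric limit stated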); details: CellTiter-Glo luminescence; at 20 µM (top of the series) unless noted
# [10] = decreased DLD-1 cellular survival, CellTiter-Glo luminescent readout, NPC compound collection, primary HTS (AID 1117346;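 active = compounds that lower survival of DLD-1 colon cancer cells in the luminescence readout, no cutoff given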); details: DLD-1 viability, CellTiter-Glo luminescence; at 20 µM (top of the series)
# [11] = differential killing of epithelial or mesenchymal cells, primary screen, imaging, PC-3E GFP, TEM4-18 mCherry, co-culture (AID 1345086;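 active = compounds killing one labelled cell type while sparing the other, by normalised counts and ratio limits, not self-fluorescent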;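 as to all read-outs here: cells exposed to compound for 72 h before imaging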;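 as to red/green cell ratio (normalised): normalised mesenchymal count divided by normalised epithelial count so high means epithelial killing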); details: imaging cell counts, at 1 µM; for red/green cell ratio (normalised): actives lie on both sides, counts scaled to control wells, 1 = unselective
# [12] = sensitizers of A549 cells to miR-34 induction, primary screen, imaging, A549 dox-inducible miR-34, nuclei and caspase counts (AID 1347080); details: A549 miR-34 inducible, Hoechst nuclei count, 48 h
# [13] = survival rescue of mitochondrial mutant cells in low glucose, primary screen, MELAS cybrids, Rieske KO mouse fibroblasts, CellTiter-Glo (AID 1508586;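 active = mean z-score across replicates of 1.96 or higher in either the MELAS or the Rieske mutant cell line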;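 also: z relative to plate mean and SD of compound and empty wells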)
# [14] = biological target: NAD(+) hydrolase SARM1 (Homo sapiens) (UniProt Q6SZW1); test: SARM1 TIR NADase inhibitors, cell lysate, NAD-Glo luminescence (AID 1508614;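 active = compound whose remaining NAD level is above about 45 nM, limit read from the data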;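 also: higher remaining NAD means stronger inhibition of SARM1 NADase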); details: SAM-TIR HEK293T lysate NADase, at 1 µM, stronger effect = higher value
# [15] = measured here: epithelial PC-3E GFP cell survival
# [16] = measured here: mesenchymal TEM4-18 mCherry cell survival
# [17] = stronger effect = lower value, cell number ratio, induced over uninduced
# [18] = measured here: relative caspase fold change +Dox/-Dox
# [19] = measured here: total cells with miR-34 induction, stronger effect = lower value
# [20] = measured here: total cells without miR-34 induction
# [21] = MELAS cybrid survival, CellTiter-Glo 48 h, stronger effect = higher value
# [22] = Rieske KO mouse fibroblast survival, CellTiter-Glo 72 h
# NAD(+) hydrolase SARM1 (Homo sapiens), sequence (Q6SZW1 whole entry, looked up): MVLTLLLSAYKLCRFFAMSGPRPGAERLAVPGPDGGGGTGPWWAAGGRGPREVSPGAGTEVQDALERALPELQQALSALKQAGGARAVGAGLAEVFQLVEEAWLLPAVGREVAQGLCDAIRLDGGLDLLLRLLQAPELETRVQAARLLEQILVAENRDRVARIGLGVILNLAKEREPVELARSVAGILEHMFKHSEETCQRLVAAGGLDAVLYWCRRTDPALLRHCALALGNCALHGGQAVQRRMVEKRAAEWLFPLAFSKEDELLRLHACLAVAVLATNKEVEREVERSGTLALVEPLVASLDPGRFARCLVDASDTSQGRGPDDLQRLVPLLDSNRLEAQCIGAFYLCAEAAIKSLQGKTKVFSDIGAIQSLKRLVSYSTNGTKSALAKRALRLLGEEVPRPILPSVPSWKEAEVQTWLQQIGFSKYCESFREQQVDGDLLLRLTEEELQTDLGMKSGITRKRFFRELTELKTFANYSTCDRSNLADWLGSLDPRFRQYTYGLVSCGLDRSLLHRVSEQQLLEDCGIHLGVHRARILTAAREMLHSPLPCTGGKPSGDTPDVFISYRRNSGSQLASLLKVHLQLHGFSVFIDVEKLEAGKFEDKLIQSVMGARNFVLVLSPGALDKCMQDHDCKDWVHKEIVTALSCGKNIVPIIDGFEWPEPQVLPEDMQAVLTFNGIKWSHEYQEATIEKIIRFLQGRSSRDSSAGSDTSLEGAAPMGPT
smiles,measurement,setting,value
CCCNC(C)(C)COC(=O)c1ccccc1,survival,[1],15.2 (inactive)
same,parasite load remaining,[2],69.3% (inactive)
same,viability,[2],69.4%
same,nuclear beta-catenin stimulation,[3]; at 10 µM,0.1% (inactive)
same,nuclear beta-catenin stimulation,"[3]; stimulation, at 2 µM",0.2%
same,insulin secretion stimulation,[4],4.2% (inactive)
same,viability decrease,[5],0.2% (inactive)
same,tube area decrease,[6],6.5% (inactive)
same,GLP1 secretion stimulation,[7],4% (inactive)
same,inhibition of viability,[8],-3.5% (inactive)
same,viability decrease (inhibition),[9],42.3% (inactive)
same,viability decrease (inhibition),[10],25.6% (inactive)
same,red/green cell ratio (normalised),[11],1.13 (inactive)
same,normalised cell number,[11]; [15],1.15
same,normalised cell number,[11]; [16],1.29
same,fold change,[12]; [17],0.976 (inactive)
same,fold change,[12]; [18],0.64
same,cell count,[12]; [19],9410
same,cell count,[12]; [20],9640
same,z-score,[13]; [21],-0.122 (inactive)
same,z-score,[13]; [22],-0.0308
same,remaining NAD,[14],10 nM (inactive)
CCOc1ccc(NC(=O)CC(C)O)cc1 (stereo not given),nuclear beta-catenin stimulation,[3]; at 10 µM,-2.6% (inactive)
same,nuclear beta-catenin stimulation,"[3]; stimulation, at 2 µM",0.2%
same,insulin secretion stimulation,[4],0.2% (inactive)
same,viability decrease,[5],-0.1% (inactive)
same,tube area decrease,[6],4.3% (inactive)
same,GLP1 secretion stimulation,[7],-3.3% (inactive)
same,inhibition of viability,[8],1.4% (inactive)
same,viability decrease (inhibition),[9],-2.6% (active)
same,viability decrease (inhibition),[10],-15.7% (inactive)
same,red/green cell ratio (normalised),[11],1.16 (inactive)
same,normalised cell number,[11]; [15],0.83
same,normalised cell number,[11]; [16],0.96
same,fold change,[12]; [17],0.956 (inactive)
same,fold change,[12]; [18],0.822
same,cell count,[12]; [19],9180
same,cell count,[12]; [20],9600
same,remaining NAD,[14],10 nM (inactive)
C[C@H](O)C(=O)Nc1c(I)c(C(=O)NC(CO)CO)c(I)c(C(=O)NC(CO)CO)c1I,survival,[1],3.75 (inactive)
same,parasite load remaining,[2],99% (inactive)
same,viability,[2],105%
same,nuclear beta-catenin stimulation,[3]; at 10 µM,-2.7% (inactive)
same,nuclear beta-catenin stimulation,"[3]; stimulation, at 2 µM",2.4%
same,insulin secretion stimulation,[4],3.4% (inactive)
same,viability decrease,[5],0.8% (inactive)
same,tube area decrease,[6],-18.2% (inactive)
same,GLP1 secretion stimulation,[7],0.1% (inactive)
same,inhibition of viability,[8],-1.3% (inactive)
same,viability decrease (inhibition),[9],15% (inactive)
same,viability decrease (inhibition),[10],-3.1% (inactive)
same,red/green cell ratio (normalised),[11],1.21 (inactive)
same,normalised cell number,[11]; [15],0.98
same,normalised cell number,[11]; [16],1.18
same,fold change,[12]; [17],0.849 (inactive)
same,fold change,[12]; [18],2.22
same,cell count,[12]; [19],8600
same,cell count,[12]; [20],10100
same,z-score,[13]; [21],-0.551 (inactive)
same,z-score,[13]; [22],-0.888
CCCOc1cc(N)ccc1C(=O)OCCN(CC)CC,survival,[1],9.5 (inactive)
same,parasite load remaining,[2],77.2% (inactive)
same,viability,[2],75.5%
same,nuclear beta-catenin stimulation,[3]; at 10 µM,0% (inactive)
same,nuclear beta-catenin stimulation,"[3]; stimulation, at 2 µM",0.6%
same,insulin secretion stimulation,[4],4.5% (inactive)
same,viability decrease,[5],-4.1% (inactive)
same,tube area decrease,[6],-15.3% (inactive)
same,GLP1 secretion stimulation,[7],-1.7% (inactive)
same,inhibition of viability,[8],-3.9% (inactive)
same,viability decrease (inhibition),[9],4% (inactive)
same,viability decrease (inhibition),[10],-9.1% (inactive)
same,red/green cell ratio (normalised),[11],1 (inactive)
same,normalised cell number,[11]; [15],1.21
same,normalised cell number,[11]; [16],1.21
same,fold change,[12]; [17],0.973 (inactive)
same,fold change,[12]; [18],0.697
same,cell count,[12]; [19],9580
same,cell count,[12]; [20],9850
same,z-score,[13]; [21],-0.734 (inactive)
same,z-score,[13]; [22],-0.617
same,remaining NAD,[14],10 nM (inactive)
Cc1cc2c(cc1S(N)(=O)=O)S(=O)(=O)CCC2,survival,[1],26.1 (inactive)
same,parasite load remaining,[2],38.3% (inactive) and 103% (inactive)
same,viability,[2],50.2% and 93.9%
same,nuclear beta-catenin stimulation,[3]; at 10 µM,-0.4% (inactive)
same,nuclear beta-catenin stimulation,"[3]; stimulation, at 2 µM",1%
same,insulin secretion stimulation,[4],1.4% (inactive)
same,viability decrease,[5],-10.3% (inactive)
same,tube area decrease,[6],3.5% (inactive)
same,GLP1 secretion stimulation,[7],-0.7% (inactive)
same,inhibition of viability,[8],-0.03% (inactive)
same,viability decrease (inhibition),[9],3.2% (inactive)
same,viability decrease (inhibition),[10],-1.8% (inactive)
same,red/green cell ratio (normalised),[11],0.91 (inactive)
same,normalised cell number,[11]; [15],0.86
same,normalised cell number,[11]; [16],0.78
same,fold change,[12]; [17],0.932 (inactive)
same,fold change,[12]; [18],1.01
same,cell count,[12]; [19],8570
same,cell count,[12]; [20],9200
same,z-score,[13]; [21],-0.881 (inactive)
same,z-score,[13]; [22],0.124
same,remaining NAD,[14],10 nM (inactive)
CN(C)CC/C=C1\c2ccccc2Sc2ccc(Cl)cc21,parasite load remaining,[2],79% (inactive) and 61.2% (inactive) and 17.9% (inactive)
same,viability,[2],83.4% and 97.6% and 84.5%
same,nuclear beta-catenin stimulation,[3]; at 10 µM,1.8% (inactive)
same,nuclear beta-catenin stimulation,"[3]; stimulation, at 2 µM",0.5%
same,insulin secretion stimulation,[4],20.8% (active)
same,viability decrease,[5],51.1% (active)
same,tube area decrease,[6],42.6% (active)
same,GLP1 secretion stimulation,[7],15.7% (inactive)
same,inhibition of viability,[8],94.8% (active)
same,viability decrease (inhibition),[9],127% (active)
same,viability decrease (inhibition),[10],98.6% (active)
same,red/green cell ratio (normalised),[11],1.04 (inactive)
same,normalised cell number,[11]; [15],1.11
same,normalised cell number,[11]; [16],1.16
same,fold change,[12]; [17],0.848 (inactive) and 0.855 (inactive)
same,fold change,[12]; [18],1.41 and 2.28
same,cell count,[12]; [19],6900 and 9070
same,cell count,[12]; [20],8140 and 10600
same,z-score,[13]; [21],0.287 (inactive)
same,z-score,[13]; [22],0.968
S=C=Nc1ccc(N=C=S)cc1,nuclear beta-catenin stimulation,[3]; at 10 µM,16.4% (inactive)
same,nuclear beta-catenin stimulation,"[3]; stimulation, at 2 µM",-0.1%
same,insulin secretion stimulation,[4],3.2% (inactive)
same,viability decrease,[5],77.2% (active)
same,tube area decrease,[6],100% (active)
same,GLP1 secretion stimulation,[7],-3.9% (inactive)
same,inhibition of viability,[8],57% (active)
same,viability decrease (inhibition),[9],73.5% (active)
same,viability decrease (inhibition),[10],81.3% (active)
same,red/green cell ratio (normalised),[11],0.76 (inactive)
same,normalised cell number,[11]; [15],1.12
same,normalised cell number,[11]; [16],0.86
same,fold change,[12]; [17],0.826 (inactive)
same,fold change,[12]; [18],1.4
same,cell count,[12]; [19],7160
same,cell count,[12]; [20],8680
same,remaining NAD,[14],10 nM (inactive)
COc1cc(/C=C/C(N)=O)cc(OC)c1OC,nuclear beta-catenin stimulation,[3]; at 10 µM,1.1% (inactive)
same,nuclear beta-catenin stimulation,"[3]; stimulation, at 2 µM",0.6%
same,insulin secretion stimulation,[4],0.8% (inactive)
same,viability decrease,[5],-4.6% (inactive)
same,tube area decrease,[6],11.9% (inactive)
same,GLP1 secretion stimulation,[7],0.1% (inactive)
same,inhibition of viability,[8],-6% (inactive)
same,viability decrease (inhibition),[9],6.6% (inactive)
same,viability decrease (inhibition),[10],4.6% (inactive)
same,red/green cell ratio (normalised),[11],0.8 (inactive)
same,normalised cell number,[11]; [15],1.28
same,normalised cell number,[11]; [16],1.03
same,fold change,[12]; [17],0.933 (inactive)
same,fold change,[12]; [18],0.864
same,cell count,[12]; [19],8570
same,cell count,[12]; [20],9180
same,remaining NAD,[14],10 nM (inactive)
CC(=O)N(CC(O)CO)c1c(I)c(C(=O)NCCO)c(I)c(C(=O)NCC(O)CO)c1I (stereo not given),nuclear beta-catenin stimulation,[3]; at 10 µM,9.8% (inactive)
same,nuclear beta-catenin stimulation,"[3]; stimulation, at 2 µM",0.7%
same,insulin secretion stimulation,[4],0.3% (inactive)
same,viability decrease,[5],-3.3% (inactive)
same,tube area decrease,[6],1.4% (inactive)
same,GLP1 secretion stimulation,[7],2.4% (inactive)
same,inhibition of viability,[8],-3.1% (inactive)
same,viability decrease (inhibition),[9],-2.5% (active)
same,viability decrease (inhibition),[10],0.4% (inactive)
same,red/green cell ratio (normalised),[11],0.83 (inactive)
same,normalised cell number,[11]; [15],1.22
same,normalised cell number,[11]; [16],1.02
same,fold change,[12]; [17],0.937 (inactive)
same,fold change,[12]; [18],0.945
same,cell count,[12]; [19],9070
same,cell count,[12]; [20],9680
same,remaining NAD,[14],10 nM (inactive)
